Reference: PubChem BioAssay (NCI)
Compounds without any hit were thinned out: in the full panel of roughly 83,000, 20% have a hit.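 Cells were grown in 96-well plates and exposed to the test compound at a single concentration for 48 hours; results are reported as percent growth, with values below 10 considered active.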 Values without a mark were called inactive. The source made the active and inactive calls.

What was measured:
Test in all cases: NCI-60 one-dose screen, 48 h (100 = growth as untreated, 0 = no growth, -100 = all killed)
Settings in all cases: 10 µM unless noted
HCT-15 colon = test system: HCT-15 colon
HT29 colon = test system: HT29 colon
SNB-75 CNS = test system: SNB-75 CNS
SNB-19 CNS = test system: SNB-19 CNS
U251 CNS = test system: U251 CNS
PC-3 prostate = test system: PC-3 prostate
LOX IMVI melanoma = test system: LOX IMVI melanoma
SK-MEL-2 melanoma = test system: SK-MEL-2 melanoma
EKVX NSCLC = test system: EKVX NSCLC
UO-31 renal = test system: UO-31 renal
TK-10 renal = test system: TK-10 renal
ACHN renal = test system: ACHN renal
CAKI-1 renal = test system: CAKI-1 renal
A498 renal = test system: A498 renal
CCRF-CEM leukemia = test system: CCRF-CEM leukemia
MOLT-4 leukemia = test system: MOLT-4 leukemia
SK-MEL-28 melanoma = test system: SK-MEL-28 melanoma
SN12C renal = test system: SN12C renal
SK-MEL-5 melanoma = test system: SK-MEL-5 melanoma
UACC-62 melanoma = test system: UACC-62 melanoma

SMILES	growth (HCT-15 colon)	growth (HT29 colon)	growth (SNB-75 CNS)	growth (SNB-19 CNS)	growth (U251 CNS)	growth (PC-3 prostate) [%]	growth (LOX IMVI melanoma)	growth (SK-MEL-2 melanoma)	growth (EKVX NSCLC)	growth (UO-31 renal)	growth (TK-10 renal)	growth (ACHN renal)	growth (CAKI-1 renal)	growth (A498 renal)	growth (CCRF-CEM leukemia)	growth (MOLT-4 leukemia)	growth (SK-MEL-28 melanoma)	growth (SN12C renal)	growth (SK-MEL-5 melanoma)	growth (UACC-62 melanoma)
CC(=O)c1cc(C(=O)c2ccc3c(c2)Sc2ccccc2N3)n2ccccc12	17.9%	-13.1% (active)	13.1%	30.9%	9.6% (active)	22.2	20.8%	20.3%	41.2%	19.9%	59.2%	26.2%	24.1%	-11.9% (active)	5.4% (active)	13.9%	–	–	–	–
O=C(Cc1ccc(/C=C/C(=O)c2ncc[nH]2)cc1)Nc1ccc(F)cc1	5.31% (active)	3.91% (active)	20.4%	14.2%	8.1% (active)	32.9	2.77% (active)	79.1%	34.8%	17.2%	35.9%	46.4%	–	66.9%	2.63% (active)	14.7%	87.2%	17.4%	–	–
COc1cc(-c2nc(C(=O)NCC(=O)NO)nn2-c2ccc(Cl)cc2)cc(OC)c1OC	101%	96.4%	87.7%	100%	96.1%	87.9	95.9%	95.4%	103%	83.5%	96.9%	98.9%	89.3%	110%	107%	97.4%	–	–	–	–
COc1ccc(C(=O)COc2cccc(/C=C3\CSc4ccccc4C3=O)c2)cc1	-54.1% (active)	-88.2% (active)	91.6%	63.6%	-86.7% (active)	–	-100% (active)	-30.9% (active)	70.7%	18%	-5.8% (active)	-35.8% (active)	-47.9% (active)	85.4%	-62.2% (active)	-65.7% (active)	-62.3% (active)	29.6%	-75.8% (active)	-72% (active)
CC(=O)O[C@H]1C(=O)[C@@]2(C)[C@H]([C@H](OC(=O)c3ccccc3)[C@]3(O)C[C@H](OC(=O)[C@H](OC(=O)CCC(=O)OC4CCC(S/N=C(N)/N=C(\N)N(C)C)CC4)[C@@H](NC(=O)c4ccccc4)c4ccccc4)C(C)=C1C3(C)C)[C@]1(OC(C)=O)CO[C@@H]1C[C@@H]2O (stereo not given in full)	25.3%	5% (active)	-22.3% (active)	29.8%	17.1%	28.4	42.9%	–	37.3%	47.3%	48.9%	39.7%	25.5%	26.7%	17.5%	22.5%	–	–	–	–
CCOc1nc(-c2ccccc2)cc2c(O)c(C(=O)N/N=C/c3ccc(O)cc3O)[nH]c(=O)c12	23.9%	48.3%	59.6%	43.2%	21.2%	–	-0.51% (active)	-8.71% (active)	36.2%	-13.2% (active)	52.1%	9.99% (active)	8.55% (active)	65.3%	-33.9% (active)	17.3%	60%	39.1%	21.9%	9.73% (active)
COc1cc(-c2ccc3c(c2)NC(=O)/C3=C\c2ccc[nH]2)ccc1O	14.1%	18.9%	47.2%	34.8%	15.4%	–	-8.36% (active)	31.4%	35.6%	14.5%	35.7%	11.6%	11.2%	64%	12.3%	10.3%	37.5%	27.5%	-27.5% (active)	32.2%
CC/C=C\C[C@H](O)C/C=C1/C(=O)C=C[C@@]1(C)C/C=C\CCCC(=O)OC	101%	110%	99.1%	101%	94.2%	96.1	94.3%	103%	104%	92.1%	–	101%	96.9%	97.3%	108%	94.4%	–	–	–	–
Cc1cc(C)nc(SC2=C(Nc3cccc(Cl)c3C)C(=O)N(Cc3ccccc3)C2=O)n1	51.6% [30 µM]	30.2% [30 µM]	50.5% [30 µM]	71.9% [30 µM]	49.4% [30 µM]	–	59% [30 µM]	69.6% [30 µM]	47.2% [30 µM]	14.7% [30 µM]	60.5% [30 µM]	65.2% [30 µM]	60.8% [30 µM]	40.1% [30 µM]	26.9% [30 µM]	4.41% [30 µM] (active)	85.1% [30 µM]	70.1% [30 µM]	64.3% [30 µM]	56.2% [30 µM]
